According to PubChem BioAssay AID1159580 (chemical genetic matrix, 2015):
The whole screen tested about 5,500 compounds, of which about 2,000 (36%) were called active. Not shown: some 18% with an inconclusive outcome. No stated cut-off is given here; in the data, active means normalized growth mostly below about 0.91 (no sharp cut-off); inconclusive means no clear call, values can overlap the other calls; inactive means mostly above about 0.92. This is one part of the list.

Test: chemical genetic growth profiling, strain panel (AID 1159580);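 further: tested at 20 µM; growth read once vehicle control cultures reached saturation at 30 °C; 1 = growth at the plate median or of vehicle wells; lower values mean less growth of the strain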
Settings: growth OD
[1] = S. cerevisiae deletion strains, locus YJR075W, strain HOC1, active compounds read low
[2] = S. cerevisiae deletion strains, locus YMR307W, strain GAS1, active compounds read low
[3] = S. cerevisiae deletion strains, locus YNL322C, strain KRE1, active compounds read low
[4] = S. cerevisiae deletion strains, locus YPL055C, strain LGE1, active compounds read low
[5] = S. cerevisiae deletion strains, locus YPL241C, strain CIN2, active compounds read low
[6] = S. cerevisiae deletion strains, locus YAL013W, strain DEP1, active compounds read low
[7] = S. cerevisiae deletion strains, locus YBR229C, strain ROT2, active compounds read low
[8] = S. cerevisiae deletion strains, locus YDL101C, strain DUN1, active compounds read low
[9] = S. cerevisiae deletion strains, locus YDL134C, strain PPH21, active compounds read low
[10] = S. cerevisiae deletion strains, locus YDR150W, strain NUM1, active compounds read low
[11] = S. cerevisiae deletion strains, locus YEL061C, strain CIN8, active compounds read low
[12] = S. cerevisiae deletion strains, locus YGR078C, strain PAC10, active compounds read low
[13] = S. cerevisiae deletion strains, locus YHR030C, strain SLT2, active compounds read low
[14] = S. cerevisiae deletion strains, locus YHR087W, strain rtc3, active compounds read low
[15] = S. cerevisiae deletion strains, locus YJR043C, strain POL32, active compounds read low
[16] = S. cerevisiae deletion strains, locus YKL190W, strain CNB1, active compounds read low
[17] = S. cerevisiae deletion strains, locus YLR039C, strain RIC1, active compounds read low
[18] = S. cerevisiae deletion strains, locus YLR058C, strain SHM2 (second series), active compounds read low
[19] = S. cerevisiae deletion strains, locus YLR085C, strain ARP6, active compounds read low
[20] = S. cerevisiae deletion strains, locus YLR262C, strain YPT6, active compounds read low
[21] = S. cerevisiae deletion strains, locus YML094W, strain GIM5, active compounds read low
[22] = S. cerevisiae deletion strains, locus YMR219W, strain ESC1, active compounds read low
[23] = S. cerevisiae deletion strains, locus YMR263W, strain SAP30, active compounds read low
[24] = S. cerevisiae deletion strains, locus YNL153C, strain GIM3, active compounds read low
[25] = S. cerevisiae deletion strains, locus YNL298W, strain CLA4 (second series), active compounds read low
[26] = S. cerevisiae deletion strains, locus YNR030W, strain Alg12, active compounds read low
[27] = S. cerevisiae deletion strains, locus YPR135W, strain CTF4, active compounds read low
[28] = S. cerevisiae deletion strains, locus YCL061C, strain MRC1, active compounds read low
[29] = S. cerevisiae deletion strains, locus YGR229C, strain SMI1, active compounds read low

Measured: normalized growth

Nc1ccc(CCNc2ncnc3c2ncn3C2OC(CO)C(O)C2O)cc1 (stereo unspecified)
inactive: S. cerevisiae deletion strains, locus YAL040C, strain CLN3, active compounds read low 1.03 | S. cerevisiae deletion strains, locus YCL061C, strain MRC1 (second series), active compounds read low 0.997 | S. cerevisiae deletion strains, locus YDR363W, strain ESC2, active compounds read low 0.988 | S. cerevisiae deletion strains, locus YER002W, strain NOP16, active compounds read low 0.991 | [1] 1 | [2] 1.02 | S. cerevisiae deletion strains, locus YNL175C, strain NOP13, active compounds read low 0.985 | S. cerevisiae deletion strains, locus YNL197C, strain WHI3, active compounds read low 1.01 | S. cerevisiae deletion strains, locus YNL224C, strain SQS1, active compounds read low 0.977 | [3] 0.995 | S. cerevisiae deletion strains, locus YOR083W, strain WHI5 (second series), active compounds read low 0.995 | [4] 0.986 | [5] 0.999

OCc1nccn1Cc1ccc(Cl)cc1
active: [13] 0.288 | [2] 1.51 [resistant]
inactive: [6] 1.02 | [7] 1 | [8] 1.03 | [9] 1.02 | [10] 1.05 | [11] 1 | [12] 1 | [14] 0.983 | [15] 1.03 | [1] 0.944 | [16] 0.999 | [17] 0.889 | [18] 0.998 | [19] 1.02 | [20] 0.849 | [21] 0.983 | [22] 1.01 | [23] 1.04 | [24] 1.02 | [25] 0.923 | [3] 1 | [26] 0.947 | [4] 1.08 | [5] 1.02 | [27] 1.03

COc1cscc1C(N)=O
inactive: [6] 1.01 | [7] 0.984 | [28] 1.02 | [8] 1 | [10] 1.06 | [11] 0.959 | [12] 1.01 | [29] 0.99 | [13] 1.06 | [14] 1.03 | [15] 1.04 | [1] 1.04 | [17] 1.01 | [18] 0.997 | [19] 0.965 | [20] 0.998 | [21] 0.979 | [22] 0.987 | [23] 1.06 | [2] 0.966 | [24] 1.01 | [25] 0.969 | [3] 0.996 | [26] 1.01 | [4] 1.12 | [5] 0.957 | [27] 1.14

COC(=O)c1ccsc1N
inactive: [6] 0.988 | [7] 1 | [8] 1.01 | [10] 1.07 | [11] 0.985 | [12] 1 | [29] 0.981 | [13] 1.09 | [14] 0.995 | [15] 1.02 | [1] 1.01 | [16] 0.99 | [17] 1 | [18] 0.983 | [19] 0.94 | [20] 1.14 | [21] 0.97 | [22] 0.993 | [23] 1.02 | [24] 1 | [25] 0.963 | [3] 0.992 | [26] 0.976 | [4] 0.986 | [5] 0.958 | [27] 1.11

COC(=O)c1cscc1Sc1ccc(Cl)cc1
active: [9] 0.82 | [13] 0.319 | [17] 0.747 | [19] 0.664 | [20] 0.771 | [3] 0.939 | [26] 0.848 | [5] 0.845 | [27] 0.565
inactive: [6] 0.948 | [7] 0.953 | [28] 0.978 | [8] 0.961 | [10] 0.983 | [11] 0.931 | [12] 0.956 | [14] 0.944 | S. cerevisiae deletion strains, locus YJL187C, strain SWE1, active compounds read low 0.995 | [15] 0.987 | [1] 0.943 | [18] 0.955 | [21] 0.914 | [22] 0.96 | [23] 0.989 | [24] 0.968 | [25] 0.916 | [4] 0.998 | S. cerevisiae strains, strain wild type, active compounds read low 0.949
